# From PubChem BioAssay
# This is a sample that favours compounds with a hit; in the whole collection about 3.5% have one here.
# Kir21 block: Kir2.1 (mouse) channel inhibition. P35561. 0.85% of 310,000 active. HEK293-Kir2.1, FluxOR thallium flux fluorescence; hits give low values. B-score at 10 µM;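 active means fluorescence ratio B-score at or below minus 3 SD of library scores, with starting-brightness B-score within 2 SD, cut at about -4.2 in these data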;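 further: channel flux triggered by added potassium and thallium sulfate stimulus; B-score of peak minus minimum fluorescence over baseline after thallium stimulus; more negative B-score means stronger Kir2.1 block with less thallium influx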
# Target sequence (P35561 whole entry, looked up): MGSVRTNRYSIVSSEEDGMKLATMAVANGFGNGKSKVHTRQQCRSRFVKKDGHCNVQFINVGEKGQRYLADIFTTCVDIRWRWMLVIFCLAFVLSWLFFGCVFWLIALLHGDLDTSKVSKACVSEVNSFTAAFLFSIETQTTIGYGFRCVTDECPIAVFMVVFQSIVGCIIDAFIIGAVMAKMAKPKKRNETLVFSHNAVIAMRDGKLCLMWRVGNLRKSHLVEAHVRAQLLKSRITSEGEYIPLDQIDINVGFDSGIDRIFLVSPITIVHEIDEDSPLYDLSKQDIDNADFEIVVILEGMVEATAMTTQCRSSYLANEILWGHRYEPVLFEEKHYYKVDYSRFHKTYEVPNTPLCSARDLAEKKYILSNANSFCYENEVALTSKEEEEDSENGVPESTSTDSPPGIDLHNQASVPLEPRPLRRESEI
# KCNK3 block: human KCNK3 channel inhibition, primary screen | CHO-KCNK3 thallium flux, FluxOR fluorescence; hits give low values | B-score at 10 µM | 0.84% of 340,000 active | AID 602410;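 active means B-score under library mean minus 4 SD, starting fluorescence ratio at most library mean plus 5 SD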;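 further: more negative B-score means stronger inhibition of thallium flux through KCNK3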
# TMEM16A act: activators or potentiators of mouse TMEM16A chloride channel; 0.3% of 340,000 active; B-score at 10 µM; AID 623877; Q8BHY3; HEK293 TMEM16A/YFP-H148Q/I152L, iodide quench fluorescence; hits give low values;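 active means fluorescence-ratio B-score plate-corrected deviation score at least 3 library SD below zero, with starting fluorescence score within 5 deviations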;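 further: channel opened by trigger with iodide after compound preincubation; score built on the fluorescence ratio of max minus min over baseline; more negative score means more quench and so TMEM16A activation or potentiation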
# ANO1 block: blocks the mouse calcium-activated chloride channel TMEM16A | Q8BHY3 | HEK293 TMEM16A/YFP iodide influx fluorescence, ionomycin | 1.2% of 310,000 active | normalized B-score (activity score, 25-100; higher = stronger inhibition) at 10 µM | AID 588511;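 active means ratio plate-corrected score three or more library SD toward inhibition, starting fluorescence score within five deviations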;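 further: score derived from kinetic fluorescence span divided by baseline fluorescence per well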
# KCNK9 inh: human KCNK9 channel inhibition | Q9NPC2 | HEK293 KCNK9, FluxOR thallium flux fluorescence; hits give low values | B-score at 10 µM | 1.2% of 310,000 active | AID 488922;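 active means ratio B-score over 3 SD below the library mean, with starting fluorescence within 5 SD of its mean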;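 further: negative B-score means less thallium flux so channel inhibition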
# TMEM16A reconf: re-confirmation of mouse TMEM16A chloride channel inhibitors. shares compounds with ANO1 block. HEK293 TMEM16A/YFP-H148Q, iodide quench fluorescence; ionomycin added to raise cell calcium. inhibition, % at 10 µM. 39% of 2,300 active. AID 652189;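 active means mean duplicate percent inhibition, scaled so buffer wells are 0 and the reference blocker 100, over three buffer SD above buffer mean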
# TMEM16A Ca cntr: calcium mobilization counter-screen hit for TMEM16A inhibitor series. calcium response (% of ionomycin), % at 10 µM. 2% of 2,300 active. AID 652231. shares compounds with ANO1 block. TMEM16A/YFP HEK293, Fluo4 calcium mobilization;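 active means duplicate-averaged calcium signal over 20% of the ionomycin maximum, relative to buffer baseline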;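 further: each well's signal is peak minus trough fluorescence divided by its pre-addition baseline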
# YFP-HEK293 quench: acts in parental YFP-HEK293 cells lacking TMEM16A, counter-screen | YFP ratio F(max-min)/F0 at 10 µM | shares compounds with ANO1 block | 2,300 tested, under 10 active | iodide YFP quench, ionomycin;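 active means yellow fluorescent protein signal ratio exceeding the buffer control mean by over 5 SD of those controls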;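 further: ratio is mean of duplicate wells from kinetic YFP trace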
# ClC-1 inh: selectivity of TMEM16A inhibitors: inhibition of rat ClC-1 chloride channel. shares compounds with ANO1 block. CHO ClC-1-YFP, iodide influx fluorescence quench; iodide control reads 0, buffer control 100. ratio percent, % at 10 µM. 2,300 tested, under 10 active. AID 652236;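 active means duplicate-mean ratio percent above the mean of iodide-only control wells, which defines zero, plus 5 of their SD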;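 further: higher percent means stronger block of ClC-1 iodide influx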
# Hits are given with their value; 0 = inactive; - = no result given.
SMILES,Kir21 block,KCNK3 block,TMEM16A act,ANO1 block,KCNK9 inh,TMEM16A reconf,TMEM16A Ca cntr,YFP-HEK293 quench,ClC-1 inh
COc1ccc(C2CC(=O)c3cnc(N4CCN(Cc5ccccc5)CC4)nc3C2)cc1 (stereo not drawn),0,0,0,25,0,0,0,0,0
Cc1ccc(-c2csc(=Nc3cccnc3)n2CCCN2CCCC2=O)cc1C,0,0,0,0,0,-,-,-,-
COc1cc2c(cc1OC)CN(C1CCC(C)CC1)CC2 (stereo not drawn),0,0,0,0,0,-,-,-,-
Cc1nc(SCC(=O)N2CCN(c3ccccc3)CC2)n[nH]1,0,0,0,0,0,-,-,-,-
O=C(Nc1ccccc1C(=O)NC1CC1)c1ccc([N+](=O)[O-])o1,-,0,0,-,-,-,-,-,-
COc1cc(C2c3c(oc4ccccc4c3=O)C(=O)N2Cc2ccco2)ccc1O (stereo not drawn),0,0,0,25,0,0,0,0,0
CCCNc1ncnc2nc[nH]c12,0,0,0,0,0,-,-,-,-
Cc1ccc(Cl)cc1N1CCN(C(=O)COc2ccc(S(=O)(=O)NC(C)C)cc2)CC1,0,0,0,25,0,0,0,0,0
Cc1noc(C)c1CSCC(=O)N(C)CC(=O)Nc1ccccc1C(F)(F)F,-,0,0,-,-,-,-,-,-
CCCNC(=O)C1(CC2CC(c3ccccc3)=NO2)CCN(C(=O)C2(C)CC2)CC1 (stereo not drawn),0,0,0,0,0,-,-,-,-
COc1ccc2[nH]cc(CCNS(=O)(=O)c3ccc(F)cc3)c2c1,0,0,0,25,0,0,0,0,0
Cc1cccc(C(=O)NNC(=O)c2ccc3ccccc3c2)c1,-,0,0,-,-,-,-,-,-
FC(F)(F)c1nc(N2CCCC2)ncc1-c1nnnn1-c1ccc(Cl)cc1,0,0,0,25,0,0,0,0,0
Cc1ccnc(NC(=O)Cn2c(=O)oc3ccccc32)c1,0,0,0,0,0,-,-,-,-
COc1ccc(CC2(C)OC(c3ccc(C)c([N+](=O)[O-])c3)=NN2C(C)=O)cc1 (stereo not drawn),0,0,0,0,0,-,-,-,-
O=C(Nc1nnc(-c2ccccc2Cl)o1)c1nc2ccccc2s1,0,0,0,100,0,0,0,0,0
O=C1CC(NS(=O)(=O)c2ccc(F)cc2)CN1c1ccc2c(c1)OCCO2 (stereo not drawn),0,0,0,0,0,-,-,-,-
O=C(O)[C@H](Cc1ccccc1)N1C(=O)c2ccncc2C1=O,0,0,0,100,0,0,0,0,0
CC(=O)c1sc2nc(-c3cccs3)ccc2c1N,0,0,0,0,0,-,-,-,-
COc1cc(OC)nc(NC(=O)NS(=O)(=O)c2ccc(OC(F)(F)F)cc2)n1,0,0,0,0,0,-,-,-,-
CCCC1(CCC)NC(=O)N(CC(=O)Nc2cccc(OC)c2)C1=O,0,0,0,100,0,0,0,0,0
CC(C)N(Cc1ccccc1)C(=O)CN1C(=O)NC(Cc2ccccc2)(c2ccccc2)C1=O (stereo not drawn),0,0,0,0,0,-,-,-,-
CCN(CC)c1ccc(Nc2nc(N3CCOCC3)c3ccccc3n2)cc1,0,0,0,100,0,0,0,0,0
CCCC(=O)Nc1cc(C)cn(Cc2c(F)cccc2Cl)c1=O,0,0,0,0,0,-,-,-,-
CCOP(=O)(c1c(F)c(F)c(F)c(F)c1F)C(O)c1ccccc1 (stereo not drawn),0,0,0,25,0,31.0%,0,0,0
SMILES,Kir21 block,KCNK3 block,TMEM16A act,ANO1 block,KCNK9 inh,TMEM16A reconf,TMEM16A Ca cntr,YFP-HEK293 quench,ClC-1 inh
CC(=O)c1ccccc1OCc1ccc(S(=O)(=O)Cc2ccccc2)cc1,0,0,0,25,0,34%,0,0,0
c1ccc(C(Cc2nc(-c3ccncc3)no2)c2ccccc2)cc1,0,0,0,100,0,24%,0,0,0
CC(C)Cc1ccc(C(C)C(=O)Nc2ncccn2)cc1 (stereo not drawn),0,0,0,0,0,-,-,-,-
Cc1scc(-c2n[nH]c(=S)n2Cc2ccccc2)c1C,0,0,0,0,0,-,-,-,-
COc1cccc(C(=O)Nc2ccc(C(=O)c3ccccc3)cc2)c1,0,0,0,100,-7.75,26.0%,0,0,0
Cc1cc(C)n(-c2nc(N(c3ccccc3)c3ccccc3)nc(-n3nc(C)cc3C)n2)n1,0,0,0,100,0,25.5%,0,0,0
c1ccc(Oc2c3ccccc3nc3ccccc23)cc1,0,-,-,0,0,-,-,-,-
Cc1ccc(SC[C@H](C)CN2CC[C@H](C(C)(C)C)CCC2=O)cc1,0,0,0,100,0,38%,0,0,0
O=C(CNc1cccc(S(=O)(=O)N2CCCC2)c1)Nc1cccc(Br)c1,0,0,0,25,0,16%,0,0,0
CC(C)Cc1nc(N2CCN(C(=O)c3ccco3)CC2)c(C#N)c2c1CCC2,0,0,0,25,0,0,0,0,0
O=C(c1ccco1)N1CCN(C(=O)c2cnn3c2NC(c2cccs2)CC3C(F)(F)F)CC1 (stereo not drawn),0,0,0,0,0,-,-,-,-
CC(OC(=O)c1ccncc1)C(=O)Nc1cccc(Cl)c1 (stereo not drawn),0,0,0,0,0,-,-,-,-
CC1CN(S(=O)(=O)c2ccc(Cl)c(S(=O)(=O)N3CC(C)OC(C)C3)c2)CC(C)O1 (stereo not drawn),0,0,0,100,0,0,0,0,0
CCc1ccc(-c2nc(CSCC(=O)N3CCN(c4ncccn4)CC3)c(C)o2)cc1,0,0,0,25,0,0,0,0,0
O=C(NCCc1nnc2ccc(NCCCN3CCOCC3)nn12)c1ccccc1,0,0,0,0,0,-,-,-,-
CC(C)Cn1c(N)c(C(=O)COC(=O)CCc2nc3ccccc3s2)c(=O)n(C)c1=O,0,0,0,100,0,21%,0,0,0
Cc1ccc(OCCOCCN2CCCCC2)c([N+](=O)[O-])c1,0,0,0,0,0,-,-,-,-
Cc1nc(-c2cccc(NC(=O)COc3ccc(Cl)cc3)c2)cs1,0,0,0,25,0,0,0,0,0
CCCCn1c(=O)[nH]c(=O)c2c1nc(-c1ccccc1F)n2Cc1ccccc1OC,0,0,0,0,0,-,-,-,-
COc1cc(C(=O)Nc2ccc(Cl)c(C(F)(F)F)c2)cc(OC)c1OC,0,0,0,0,0,-,-,-,-
